These results are taken from PubChem BioAssay (NCATS).

Experiment [1] is described as follows: Confirmation and Secondary Assay for Modulators of Hemoglobin Beta Chain Splicing at IVS2 654 locus (AID 910).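 Also: HeLa cells stably carrying EGFP split by mutant beta-globin IVS2-654 intron; % of control where 0% means no effect.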 In a few lines:
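HeLa cells stably expressing EGFP interrupted by β-globin IVS2-654 intron, seeded overnight in Opti-MEM/2% FCS, then treated 2 days at 37 °C. Restored splicing read as total peak GFP intensity per well by laser scanning cytometry (488 nm excitation, 500–520 nm emission); 500 nM antisense PNA as control.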

Experiment [2] is described as follows: Confirmation and Secondary Assay for Modulators of Hemoglobin Beta Chain Splicing at IVS2 705 locus (AID 930).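 Also: HeLa cells stably expressing the EGFP-705 splicing reporter; GFP fluorescence per well restored by corrected splicing of the IVS2-705 intron in EGFP; % of control where 0% means no effect.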 In outline:
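Stable HeLa line with EGFP disrupted by mutant beta-globin intron 2 (705). Overnight attachment, then 2 days of compound at 37C, 5% CO2. Signal: peak GFP intensity summed over objects 5-250 µm.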

Experiment [3] in a line: qHTS Assay for Lipid Storage Modulators (AID 1519; calls by dose curve; also: potency is read from the fitted curve at half-maximal effect; as to activity change, negative = inhibition: % is scaled to controls: 0 for no effect and ±100 for the full control effect). Conditions: Drosophila S3 cells, BODIPY lipid droplet/cell ratio, laser cytometry, cells loaded with oleic acid. In a few lines:
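Cells seeded at 5,000 per well were treated with compounds over a concentration series and loaded with oleic acid (400 uM, as added). Lipid droplet fluorescence (488 nm excitation, 500-530 nm channel) was read by laser-scanning cytometry and normalized to 20 uM Triacsin C.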
In general terms: qHTS replaces the single test concentration by a dilution series.

Experiment [4] concerns the target Cytochrome P450 3A4 (Homo sapiens) (UniProt P08684). The experiment is described as follows: qHTS Assay for Activators of Cytochrome P450 3A4 (AID 885). Also: nearly all actives have a fitted effect of over 65% in size. In a few lines: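 Signal was normalized against complete inhibition by 57 uM ketoconazole. The reaction used 20nM CYP3A4 with 25uM Luciferin-PPXE, 10-min compound preincubation and a 60-min NADPH-supported step at RT.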

The target in experiment [5] is Alpha-galactosidase (Coffea arabica) (UniProt Q42656). As to the kind of experiment: Counterscreen for Glucocerebrosidase Inhibitors: qHTS Assay for Coffee Bean alpha-Galactosidase at pH 4.5 (AID 957).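 Also: plate controls were enzyme alone for no effect and no enzyme for full effect.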 In a few lines: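 Coffee bean alpha-galactosidase 2 nM, substrate 4-MU-alpha-Gal 80 uM, pH 4.5 citrate/Tween-20, 20 min RT. Cpd titration 0.7 nM–77 uM. Stop pH 10, fluorescence 365/440 nm; Hill-equation AC50.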
Background: Counterscreens check selectivity or assay interference.

The target is the same in experiment [6]. The experiment is described as follows: Counterscreen for Glucocerebrosidase Inhibitors: qHTS Assay for Coffee Bean alpha-Galactosidase at pH 5.9 (AID 998).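 Also: plate controls were uninhibited enzyme for no effect and no-enzyme basal signal for full effect.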 In a few lines: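 Green coffee bean enzyme (2 nM) with 4-methylumbelliferyl alpha-D-galactopyranoside (80 uM) in 50 mM citric acid, 0.005% Tween-20, pH 5.9, 20 min at room temperature; compounds 0.7 nM–77 uM. Stopped at pH 10, fluorescence Ex365/Em440; Hill-fit AC50.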

Experiment [7] has as its target Cytochrome P450 3A4 (Homo sapiens) (UniProt P08684). As to the kind of experiment: qHTS Assay for Inhibitors and Substrates of Cytochrome P450 3A4 (AID 884). Also: nearly all actives have a fitted effect of over 50% in size. Also: potency is read from the fitted curve at half-maximal effect. As to activity change, negative = inhibition: % is scaled to controls: 0 for no effect and ±100 for the full control effect. In a few lines: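 20 nM human CYP3A4 with 25 uM Luciferin-PPXE (at KM) in 200 mM KPO4, preincubated 10 min with compound; NADPH regeneration started a 60 min RT reaction. Luciferin detected by luminescence, normalized to 57 uM ketoconazole as full inhibition.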

Experiment [8] is described as follows: Confirmatory qHTS to identify inhibitors of SARS-CoV-2 cell entry (AID 1645844; calls by dose curve; also: potency is read from the fitted curve at half-maximal effect; nearly all actives have a fitted effect of over 45% in size). In outline: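 HEK293-ACE2 cells were pretreated 1 h with compound, then infected with MLV-based pseudoparticles bearing C-terminally truncated Wuhan-Hu-1 spike for 48 h at 37C; luciferase luminescence normalized to spike PP and bald PP wells.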
Experiment [9] is described as follows: Cytotoxicity counterscreen for inhibitors of SARS-CoV-2 cell entry (AID 1645845; calls by dose curve; also: % is scaled to controls: 0 for no effect and ±100 for the full control effect; nearly all actives have a fitted effect of over 50% in size). Conditions: outcome: dose series up to 57.1 µM unless noted. In outline:
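HEK293-ACE2 cells (Expi293F stably expressing human ACE2) seeded overnight, then compound for 1 h plus 48 h at 37C. Viability as ATP content by luminescence; normalized to wells with cells and media-only wells.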

The nature of experiment [10]: Primary qHTS to identify inhibitors of SARS-CoV-2 cell entry (AID 1645846; calls by dose curve; also: nearly all actives have a fitted effect of over 45% in size). Particulars: SARS-CoV-2 pseudovirus cell entry assay, luminescence; activity change, negative = inhibition: at 57.1 µM (top of the series) unless noted. In outline: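 Entry measured by luciferase signal 48 h after adding SARS-CoV-2-S pseudotyped MLV particles to HEK293-ACE2 cells preincubated 1 h with compounds. Normalisation: bald particles and spike particles.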

Experiment [11] in a line: VSVG counterscreen qHTS to identify inhibitors of SARS-CoV-2 cell entry (AID 1645847; calls by dose curve; also: potency is read from the fitted curve at half-maximal effect; nearly all actives have a fitted effect of over 65% in size). In outline: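 Luminescence read after 48 h infection at 37 C with VSV-G-pseudotyped MLV particles, following 1 h compound exposure of Expi293F cells stably expressing human ACE2; scaled between bald particle and VSV-G particle wells.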
[12] abbreviates: measured here: cell count channel max response.
The mark [13] stands for this setting: measured here: lipid channel max response.

Structures are written as SMILES. Inconclusive results are not listed. The source made the active and inactive calls. Unless noted, calls follow the shape of the dose curve; as a rule, active = well fitted curve in the direction sought with a large enough effect; inconclusive = small, poorly fitted or top-dose-only effect, or another doubt; inactive = no such curve, though single readings can be large; an effect the other way counts as inactive or inconclusive.

Sequence of Alpha-galactosidase (Coffea arabica) (Q42656 whole entry, looked up): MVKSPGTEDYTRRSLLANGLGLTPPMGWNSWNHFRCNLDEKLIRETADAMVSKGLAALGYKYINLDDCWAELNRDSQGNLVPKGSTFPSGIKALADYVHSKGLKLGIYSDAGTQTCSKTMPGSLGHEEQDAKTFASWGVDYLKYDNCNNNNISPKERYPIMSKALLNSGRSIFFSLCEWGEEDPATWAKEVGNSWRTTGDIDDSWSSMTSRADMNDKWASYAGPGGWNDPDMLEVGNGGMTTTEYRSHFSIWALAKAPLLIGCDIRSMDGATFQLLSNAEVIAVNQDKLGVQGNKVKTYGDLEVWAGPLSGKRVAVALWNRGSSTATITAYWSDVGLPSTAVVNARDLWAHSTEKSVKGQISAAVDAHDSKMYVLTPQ
Sequence of Cytochrome P450 3A4 (Homo sapiens) (P08684 whole entry, looked up): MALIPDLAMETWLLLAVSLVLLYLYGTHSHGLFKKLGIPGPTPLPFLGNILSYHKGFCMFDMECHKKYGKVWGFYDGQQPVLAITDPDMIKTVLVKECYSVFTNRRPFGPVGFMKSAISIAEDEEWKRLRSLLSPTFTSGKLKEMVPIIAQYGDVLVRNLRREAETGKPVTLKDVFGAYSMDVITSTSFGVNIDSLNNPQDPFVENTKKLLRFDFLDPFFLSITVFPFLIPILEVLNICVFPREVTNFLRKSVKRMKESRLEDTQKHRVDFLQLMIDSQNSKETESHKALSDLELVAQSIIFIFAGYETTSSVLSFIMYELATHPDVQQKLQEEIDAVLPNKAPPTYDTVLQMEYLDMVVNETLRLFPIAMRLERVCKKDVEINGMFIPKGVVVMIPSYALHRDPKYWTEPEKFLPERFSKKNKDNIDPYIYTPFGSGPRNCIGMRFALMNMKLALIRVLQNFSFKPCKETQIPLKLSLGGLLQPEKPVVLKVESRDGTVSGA

As for `CN1CC(CNC(=O)OCc2ccccc2)CC2c3cccc4c3c(cn4C)CC21` (stereo not drawn), the Potency entry in experiment [1] and in experiment [2] was “inactive” throughout. Also, the activity change, negative = inhibition in [3] (at 57.5 µM (top of the series)) was 7.09% (inactive). The max response was -1.98% in experiment [3] (setting [12]) and 5.84% in experiment [3] (setting [13]).

On to `NNCc1ccccc1`, for which the Potency entry in experiment [4], in [1] and in experiment [2] was “inactive” each time. Besides, the activity change, negative = inhibition in [3] (at 57.5 µM (top of the series)) is 14.8% (inactive). Moreover, the values for the max response in experiment [3] (setting [12]) and in experiment [3] (setting [13]) were 5.74% and 20.3%, respectively.

Turning to `CC(C)C[C@H]1C(=O)N2CCC[C@@H]2[C@]2(O)O[C@](NC(=O)[C@H]3C=C4c5cccc6[nH]c(Br)c(c56)C[C@H]4N(C)C3)(C(C)C)C(=O)N12`, the outcome in experiment [5] and in experiment [6] was inactive. In [3] (at 25.7 µM (top of the series)), the activity change, negative = inhibition is -0.675% (inactive). Moreover, the max response in [3] (setting [12]) was -7.2%; in [3] (setting [13]) it was -5.42%.

On to `C[C@]12CCC3C(CC[C@]4(O)CC(O)CC[C@@]34C=O)[C@]1(O)CCC2C1=CC(=O)OC1` (stereo partly drawn), for which the Potency result in [1] and in experiment [2] was “inactive” each time. Moreover, the activity change, negative = inhibition in [3] (at 57.5 µM (top of the series)) is -3.74% (inactive). Moreover, the figures for the max response in experiment [3] (setting [12]) and in experiment [3] (setting [13]) were 12.5% and 11%, respectively.

As for `COc1cc2c(cc1OC)[C@@H]1C(=O)c3ccc4oc(C(C)C)cc4c3OC1CO2` (stereo partly drawn), the Potency entry in experiment [1] and in experiment [2] was “inactive” in each case. Also, the Potency in [3] is 2.51 µM (active). For the same molecule, the results for the max response in experiment [3] (setting [12]) and in experiment [3] (setting [13]) were -28.2% and -80.9%, respectively.

Take `C=C1C2CC[C@@]3(C)C(c4ccoc4)OC(=O)C[C@@]13OC1CC(=O)C(C)(C)C(C(OC(C)=O)C(=O)OC)[C@@]12C` (stereo partly drawn): the Potency entry in experiment [4], in experiment [1] and in [2] was “inactive” throughout. Besides, the activity change, negative = inhibition in experiment [3] (at 57.5 µM (top of the series)) is 1.36% (inactive). The max response in experiment [3] (setting [12]) turned out to be 4.29%; in experiment [3] (setting [13]) it was 7.56%.

As to `C[C@@]12CCC(O)C[C@H]1CCC1C2CC[C@]2(C)C(=O)CCC12` (stereo partly drawn), the Potency entry in [4], in [1] and in experiment [2] was “inactive” in each case. Also, in experiment [3] (at 57.5 µM (top of the series)), the activity change, negative = inhibition was 1.65% (inactive). Moreover, the max response in experiment [3] (setting [12]) was determined as 7%; in experiment [3] (setting [13]), 9.46%.

As for `COC1C(O)C(OC2CC[C@]3(C=O)C4C(OC(C)=O)C[C@@]5(C)C(C6=CC(=O)OC6)CC[C@]5(O)C4CC[C@]3(O)C2)OC(C)C1OC(C)=O` (stereo partly drawn), the Potency result in experiment [7], in experiment [1] and in experiment [2] was “inactive” in each case. The activity change, negative = inhibition in [3] (at 57.5 µM (top of the series)) was 4.28% (inactive). The max response in experiment [3] (setting [12]) was 10%; in experiment [3] (setting [13]) it was 17.4%.

`Cc1cc(OC(=O)N2CCCCC2)c(C(C)C)cc1[N+](C)(C)C`: the Potency entry in [7], in experiment [1] and in experiment [2] was “inactive” in each case. Also, the activity change, negative = inhibition in [3] (at 57.5 µM (top of the series)) is 8.28% (inactive). The max response was 17.5% in experiment [3] (setting [12]) and 31.1% in experiment [3] (setting [13]).

`CC1(C)C(=O)C=C[C@@]2(C)C1=C(O)C(=O)[C@@]1(C)C2CC[C@@]2(C)C(c3ccoc3)C[C@H]3O[C@@]321` (stereo partly drawn): the Potency in [7] is 0.501 µM (active). Moreover, the Potency result in [4], in experiment [1] and in experiment [2] was “inactive” each time. Also, the activity change, negative = inhibition in experiment [3] (at 57.5 µM (top of the series)) was 0.256% (inactive). In addition, the max response was 0.732% in experiment [3] (setting [12]) and 3.61% in experiment [3] (setting [13]).

For `COC[C@]12CN(C=O)C3C4C(OC)C1[C@@]3(C1CC3(O)C(OC)C(O)C4(OC(C)=O)C1C3OC(=O)c1ccccc1)[C@@H](OC)CC2O` (stereo partly drawn), the Potency result in experiment [7] and in experiment [2] was “inactive” in each case. Further, the activity change, negative = inhibition in experiment [3] (at 57.5 µM (top of the series)) was -0.123% (inactive). The max response was -6.49% in experiment [3] (setting [12]) and -7.99% in [3] (setting [13]).

Turning to `CC(=O)OC1C[C@@]2(C)C(c3ccoc3)C[C@H]3O[C@@]32[C@@]2(C)C(=O)C(O)=C3C(C)(C)C(=O)C=C[C@]3(C)C12` (stereo partly drawn), the Potency result in experiment [4] and in [2] was “inactive” throughout. Also, the Potency in [3] was 15.8 µM (active). The max response was -2.69% in experiment [3] (setting [12]) and -67.6% in experiment [3] (setting [13]).

`NC(N)=NN=Cc1c(Cl)cccc1Cl`: the result in experiment [5] and in [6] was inactive. Besides, the activity change, negative = inhibition in experiment [3] (at 25.7 µM (top of the series)) is -2.38% (inactive). For the same molecule, the max response in [3] (setting [12]) was -4.82%; in experiment [3] (setting [13]), -7.49%.

As for `C/C=C(/C)C(=O)OC1CC[C@]2(C)C3CCC4[C@]5(O)CC(O)[C@]6(O)C(CN7CC(C)CCC7[C@]6(C)O)[C@]5(O)C[C@@]42O[C@]13O` (stereo partly drawn), the Potency result in experiment [7], in experiment [1] and in experiment [2] was “inactive” each time. Also, the activity change, negative = inhibition in experiment [3] (at 57.5 µM (top of the series)) was 5.46% (inactive). Also, the max response amounted to 6.5% in experiment [3] (setting [12]) and 12.3% in experiment [3] (setting [13]).

As for `c1cc2c(cc1C1OC[C@@H]3C(c4ccc5c(c4)OCO5)OCC13)OCO2` (stereo partly drawn), in experiment [7], the Potency is 0.0794 µM (active). Further, the Potency entry in experiment [4], in experiment [1] and in experiment [2] was “inactive” throughout. Also, in experiment [3] (at 57.5 µM (top of the series)), the activity change, negative = inhibition was 7.47% (inactive). The figures for the max response in [3] (setting [12]) and in [3] (setting [13]) were 12.5% and 26%, respectively.

Take `CC(C)c1cc2c(c(O)c1O)[C@]1(C(=O)O)CCCC(C)(C)C1CC2` (stereo partly drawn): the Potency in [7] is 0.316 µM (active). Further, the Potency entry in [4] and in [2] was “inactive” in each case. The activity change, negative = inhibition in [3] (at 57.5 µM (top of the series)) was 4.21% (inactive). In addition, the max response in experiment [3] (setting [12]) was -11.1%; in [3] (setting [13]), -4.62%.

Regarding `C[C@H]1COCCN1c1cc(C2(S(=O)(=O)C3CC3)CC2)nc(-c2ccc(NC(=S)NCCO)cc2)n1`, the Potency in experiment [8] was 0.764 µM (active); in [11], 0.304 µM (active). Further, in experiment [9], the Potency result is “inactive”. The activity change, negative = inhibition in [10] was -79.3%.

Regarding `O=C(Nc1cc(Oc2cc(F)c(NC(=O)C3(C(=O)Nc4ccc(F)cc4)CC3)cc2F)ccn1)C1CC1`, the Potency in experiment [8] was 21.5 µM (active); in experiment [11], 15.2 µM (active). Moreover, the Potency entry in experiment [9] is “inactive”. Further, the activity change, negative = inhibition in experiment [10] is -38.1%.

As for `Cc1[nH]c2ccc(F)cc2c1-c1nc2c3cccnc3c3ncccc3c2[nH]1`, the figures for the Potency in experiment [8] and in [11] were 0.555 µM (active) and 1.75 µM (active), respectively. The Potency entry in experiment [9] is “inactive”. Besides, in [10], the activity change, negative = inhibition is -96.1% [at 114 µM].
